The list is not random: actives were taken first. Their share in the collection is about 1.6%.
KCNQ2 block: KCNQ2 (rat) channel inhibition | CHO-K1 KCNQ2, FluxOR thallium flux, 20 min; hits give low values | actives 1.1% (n = 310,000) | B-score at 10 µM | O88943;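 active = fluorescence ratio B-score at most minus 3 library SDs, with starting brightness B-score within 2 library SDs, cut at about -5.5 in these data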
KCNQ2 pot: KCNQ2 (rat) channel potentiation. CHO-K1 KCNQ2, FluxOR thallium flux fluorescence; hits give high values. B-score at 10 µM. actives 0.54% (n = 310,000). AID 2239;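 active = fluorescence ratio B-score at least 3 SD of library B-scores, with initial fluorescence B-score within 3 of them, cut at about 5.3 in these data; same plate scores as AID 2156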;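 also: B-score of peak minus minimum over baseline fluorescence ratio after K+ and Tl+ stimulus; positive B-score means potentiation of KCNQ2 with more thallium influx and brighter signal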
Kir21 confirm: confirmation of mouse Kir2.1 potassium channel inhibitors; shares compounds with KCNQ2 pot; Tl flux remaining, % of negative control (hits give low values), % at 10 µM; AID 2032; Kir2.1-expressing cells, FluxOR thallium flux fluorescence; hits give low values; actives 41% (n = 2,300);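 active = Primary-screen hit whose thallium flux fell at least 3 control SD below untreated wells in both duplicates, with normal baseline fluorescence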;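 also: 0% = blank wells without stimulus and 100% = stimulated no-compound controls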
Target sequence (P35561 whole entry, looked up): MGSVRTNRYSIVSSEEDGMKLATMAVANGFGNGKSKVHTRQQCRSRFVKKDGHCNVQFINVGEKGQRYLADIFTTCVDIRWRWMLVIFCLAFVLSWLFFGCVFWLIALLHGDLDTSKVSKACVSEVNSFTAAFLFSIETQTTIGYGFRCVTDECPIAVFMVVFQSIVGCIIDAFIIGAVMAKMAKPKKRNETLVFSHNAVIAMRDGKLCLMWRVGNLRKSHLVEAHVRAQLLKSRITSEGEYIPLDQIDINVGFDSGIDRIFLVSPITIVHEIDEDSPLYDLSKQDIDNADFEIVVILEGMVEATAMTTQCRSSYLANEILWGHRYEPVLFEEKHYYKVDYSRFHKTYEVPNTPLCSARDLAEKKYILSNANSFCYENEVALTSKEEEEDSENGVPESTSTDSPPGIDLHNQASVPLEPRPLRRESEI
HEK293 Tl flux: parental HEK293 activity in Kir2.1 inhibitor counter-screen | shares compounds with KCNQ2 pot | parental HEK293 cells, FluxOR thallium flux fluorescence; 0% = unstimulated blank wells | FluxOR signal as % of negative control (100 = no effect), % at 10 µM | actives 19% (n = 2,300) | AID 2105;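 active = dye signal at least 3 control SD above or below untreated wells in both duplicates, raw fluorescence within 3, either direction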;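 also: percent is based on the flux ratio of peak minus minimum fluorescence over baseline F0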
CHO-K1 ctr: counter-screen for KCNQ2 potentiators: effect in parental CHO-K1 cells | shares compounds with KCNQ2 pot | FluxOR thallium flux fluorescence; zero = vehicle mean+3SD, 100% = vehicle-minus-blank window | activity increase over 3SD of controls, % at 10 µM | actives 43% (n = 1,200) | AID 2282;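 active = signal rise of at least 3 SD above the untreated control mean, in both duplicate wells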;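 also: counter screen of KCNQ2 potentiator hits so any rise reflects channel-independent effects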
KCNQ1 pot spec: tests whether KCNQ2 potentiators also act on human KCNQ1; shares compounds with KCNQ2 pot; CHO KCNQ1 stable, FluxOR thallium flux fluorescence; beyond 3SD, as % of vehicle-control signal; actives 28% (n = 1,200); activation over 3SD threshold, % at 10 µM;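 active = fluorescence ratio rise of at least 3 SD of vehicle wells above their mean, in both replicate wells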;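 also: 0% = vehicle mean plus 3 SD and 100% = vehicle minus unstimulated blank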
KCNQ2 pot conf: rat KCNQ2 channel potentiator confirmation; actives 68% (n = 1,200); CHO-KCNQ2 cells, FluxOR thallium flux fluorescence; shares compounds with KCNQ2 pot; potentiation, less the hit threshold, % at 10 µM; AID 2287;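 active = fluorescence ratio rising 3 SD or more over the vehicle control mean in both replicates, plus primary screen hit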;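 also: peak minus minimum thallium fluorescence divided by baseline after K/Tl stimulus; 0% = vehicle mean plus 3 SD and 100% = vehicle minus unstimulated blank difference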
Kir21 spec: selectivity of KCNQ2 potentiators: effect on mouse Kir2.1. HEK293 Kir2.1, FluxOR thallium flux fluorescence. shares compounds with KCNQ2 pot. actives 2% (n = 1,200). AID 2345. activity over 3SD threshold, % at 10 µM;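 active = fluorescence ratio rise of at least 3 SD above the vehicle-control mean, seen in both replicates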;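 also: 0% = vehicle mean plus 3 SD and 100% = vehicle minus no-stimulus blank window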
KCNQ2 W236L MoA: potentiates the retigabine-insensitive rat KCNQ2 W236L mutant channel; shares compounds with KCNQ2 pot; CHO KCNQ2-W236L, automated patch clamp current; current increase over 3SD of negative controls (%), hits give high values, % at 25 µM; actives 10% (n = 940); AID 2558;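 active = current increase at least 3 SD of the untreated controls above them in both duplicate recordings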
* marks the source's active call; other numbers are inactive results; i = inactive; x = not tested or not shown.

SMILES | KCNQ2 block | KCNQ2 pot | Kir21 confirm | HEK293 Tl flux | others
O=C(CN1CCCc2ccccc21)NCCc1ccc(F)cc1 | i | x | 46%* | i
CCCCN(CCCC)C(=S)N/N=C/c1c(C)[nH]n(-c2ccccc2)c1=O | i | 6.7* | i | i | CHO-K1 ctr=0.0*;KCNQ1 pot spec=-27;KCNQ2 pot conf=-30;Kir21 spec=-24
CC(C)(C)c1ccc(/C=N/NC(=O)CN2CCS(=O)(=O)CC2)cc1 | i | x | x | x
Cc1cc(C)cc(-n2cc(C(=O)O)c(=O)cc2C)c1 | i | x | x | x
Cc1cc(Cl)c(S(=O)(=O)N2CCN(c3ccc(F)cc3)CC2)cc1OCC(=O)NC1CCCCC1 | i | 16* | i | i | CHO-K1 ctr=53*;KCNQ1 pot spec=-11;KCNQ2 pot conf=60*;Kir21 spec=-39;KCNQ2 W236L MoA=i
COc1ccc(NC(=O)CN2C(=O)NC3(CCCC3)C2=O)c(OC)c1 | i | x | x | x
COc1ccc(C2CC(c3cccs3)=NN2S(C)(=O)=O)cc1 (stereo not drawn) | i | 0.71 | x | x
Cc1nc2ccccc2n1Cc1ccccc1 | i | x | x | x
CCCCCc1nnc(NC(=O)c2ccc(N3CCCC3=O)cc2)s1 | i | x | x | x
Cc1cccc(N2CCN(C(=O)N3CCCCC3)CC2)c1C | i | x | x | x
COc1ccc(CC(=O)Nc2nc(C)cs2)cc1 | i | x | x | x
CCOc1cc(N2CCOCC2)c(OCC)cc1NC(=O)Cc1cccc(OC)c1 | i | 10* | i | i | CHO-K1 ctr=36*;KCNQ1 pot spec=14*;KCNQ2 pot conf=72*;Kir21 spec=-50;KCNQ2 W236L MoA=i
N#C/C(=C\c1cccc(Br)c1)C(=O)N1CCCCC1 | -8.5* | -8.5 | 45%* | i
Cc1ccc(NC(=O)NCC2CC2(Cl)Cl)cc1 (stereo not drawn) | i | 10* | i | i | CHO-K1 ctr=22*;KCNQ1 pot spec=-21;KCNQ2 pot conf=-1;Kir21 spec=-31;KCNQ2 W236L MoA=i
COc1cc(Cl)ccc1OCc1cc(C(=O)N(C)Cc2cccc3cnccc23)no1 | i | 0.2 | x | x
CCOCC(=O)N1CCN(c2ccccc2OC)CC1 | i | 1.8 | x | x
CCN(Cc1ccccc1)C(=O)CN1C(=O)NC(CC)(c2ccc(F)cc2)C1=O (stereo not drawn) | i | 0.01 | x | x
Cc1c(Cl)cccc1Nc1nc(NCCO)c2ccccc2n1 | i | x | 35%* | i
O=C(O)Cc1ccc(NS(=O)(=O)c2ccc3ccccc3c2)cc1 | i | x | x | x
CCC(=O)N(CCC(c1ccco1)c1ccccc1OC)Cc1cccs1 (stereo not drawn) | i | x | x | x
CNC(=O)C1CC(=O)N(CCc2ccc(C)cc2)C1 (stereo not drawn) | i | x | x | x
O=C(Cn1cnc2nc3n(c2c1=O)CCC3)NCc1ccccc1 | i | 0.09 | x | x
O=C(CNCc1cccs1)Nc1ccc(N2CCCCCC2)cc1 | i | 1.1 | x | x
OCCNc1ncnc2c1c(-c1ccccc1)c(-c1ccccc1)n2Cc1ccco1 | i | x | x | x
O=S(=O)(Nc1ccc(Cl)cn1)c1ccc2c(c1)OCCO2 | i | 0.81 | x | x
SMILES | KCNQ2 block | KCNQ2 pot | Kir21 confirm | HEK293 Tl flux | others
Cc1ccc(C2CC2C(=O)NNC(=S)Nc2cccc(C)c2)cc1 (stereo not drawn) | i | 9.2* | i | i | CHO-K1 ctr=-4;KCNQ1 pot spec=-12;KCNQ2 pot conf=64*;Kir21 spec=-54;KCNQ2 W236L MoA=i
CCCNC(=O)c1nnsc1S(=O)c1ccc(Cl)cc1 (stereo not drawn) | -6.8* | -6.8 | 74%* | i
CCC(C)(C)n1nnnc1C(c1cc2cc(OC)ccc2[nH]c1=O)N1CCc2ccccc21 (stereo not drawn) | i | 3 | x | x
COc1cc(/C=C/c2ccc3cccc(O)c3n2)c(Br)cc1O | i | 6.4* | i | 71%* | CHO-K1 ctr=5.7*;KCNQ1 pot spec=-12;KCNQ2 pot conf=-19;Kir21 spec=-40
COc1ccccc1NC(=O)c1c(N=Cc2ccccc2O)cnn1C | i | 12* | i | i | CHO-K1 ctr=47*;KCNQ1 pot spec=64*;KCNQ2 pot conf=-12;Kir21 spec=-28
CCn1c(SCC(=O)NC2CCCc3ccccc32)nnc1-c1cccs1 (stereo not drawn) | i | x | x | x
O=C(CSc1nc(-c2ccco2)cc(C(F)(F)F)n1)N1CCSCC1 | i | 12* | i | i | CHO-K1 ctr=-3;KCNQ1 pot spec=68*;KCNQ2 pot conf=34*;Kir21 spec=-36;KCNQ2 W236L MoA=i
COc1ccc(CN2C(=O)c3ccccc3C2=O)cc1C(=O)O | i | x | x | x
CCCCNC(=O)Nc1nc2ccc(CC)cc2s1 | i | 0.04 | x | x
Cn1/c(=N\NC(=O)C2CCCCC2)sc2ccccc21 | i | 9.9* | i | i | CHO-K1 ctr=-21;KCNQ1 pot spec=-9;KCNQ2 pot conf=0.0*;Kir21 spec=-31;KCNQ2 W236L MoA=i
CNC(=S)N1N=C(c2ccc(C)cc2)CC1c1ccc(N(C)C)cc1 (stereo not drawn) | i | 0.08 | x | x
COc1ccc(CNC/C=C/c2ccccc2)cc1 | i | 0.18 | 18%* | i
CC(C)(C)c1ccc(Cn2c(=N)n(CC(O)c3ccco3)c3ccccc32)cc1 (stereo not drawn) | i | x | x | x
O=S(=O)(c1ccc(-c2n[nH]c(=S)o2)cc1)N1CCCC1 | i | 0.7 | x | x
c1ccc2c(NCCc3c[nH]c4ccccc34)c3ccccc3nc2c1 | i | x | 38%* | i
COc1ccc(CN(C)C(=O)c2sccc2-c2ccccc2)c(OC)c1 | i | x | x | x
Cc1ccc(NC(=O)Nc2ccc3c(c2)OCO3)c(OC(F)F)c1 | i | x | x | x
COc1ccc(C)cc1NC(=O)CCCNC(=O)Cn1cnc2sc(C)c(C)c2c1=O | i | x | x | x
CCn1cc(CN2CCc3c([nH]c4ccccc34)C2c2cccc(OC)c2OC)c(C)n1 (stereo not drawn) | i | x | x | x
O=C(COC(=O)CN1C(=O)C2CCCCC2C1=O)NNC(=O)c1ccc(Cl)cc1 (stereo not drawn) | i | 0.43 | x | x
COc1ccc(C)cc1NC(=O)CNC(c1ccccc1)c1ccc(C)cc1 (stereo not drawn) | i | x | x | x
CCOC(=O)c1c(-c2ccc(C)o2)csc1NC(=O)CN1CCOCC1 | i | x | x | x
Cc1sc(NC(=O)c2ccco2)c(C(=O)c2ccc(Cl)cc2)c1C | i | x | x | x
O=C(CSc1nc(-c2ccco2)cc(C(F)(F)F)n1)N1CCN(c2cccc(Cl)c2)CC1 | i | 7.9* | i | 76%* | CHO-K1 ctr=15*;KCNQ1 pot spec=60*;KCNQ2 pot conf=-16;Kir21 spec=-44
CS(=O)(=O)NCc1nnc(SCc2ccc(C(F)(F)F)cc2)o1 | i | x | x | x
CC1(CCC(=O)N2CCCC(Nc3ccc(F)cc3)C2)CC1 (stereo not drawn) | i | x | 51%* | i
CC(C)C(NS(=O)(=O)c1ccc2c(c1)C(C)(C)C(=O)N2C)C(=O)NCc1ccccc1Cl (stereo not drawn) | i | x | x | x
Cc1cc(NC(=O)c2cccs2)ncc1NC(=O)C(C)(C)C | i | 0.59 | x | x
Cc1cccc(C(=O)Nc2ccc(O)c3c(=O)cc(-c4ccccc4Cl)oc23)c1 | i | x | x | x

Compound activity as filed in PubChem.
